BAZ2B inh: qHTS Assay for Inhibitors of BAZ2B; AID 504333, 2011; Potency, µM (top dose mostly 114 µM), most hits filed as inhibitors; AlphaScreen BAZ2B-H3K14Ac peptide displacement; 360,000 tested, 4.4% active; note: nearly all actives have a fitted effect of over 60% in size
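AlphaScreen displacement of biotin-H3(5-23)K14Ac peptide (50 nM final) from BAZ2B (50 nM final) in PBS pH 7.4, 0.01% Tween-20; complex preformed 30 min RT, then compounds (top 110 uM) 30 min RT, beads 20 min dark.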
JMJD2A Tudor inh: qHTS Assay for Inhibitors of JMJD2A-Tudor Domain; 390,000 tested, 4.4% active; Potency, µM (top dose mostly 114 µM), actives largely listed as inhibitors; AlphaScreen JMJD2A-Tudor / H3K4me3 peptide binding; note: nearly all actives have a fitted effect of over 50% in size
Six1-Eya2 blk: qHTS Assay for Inhibitors of the Six1/Eya2 Interaction | activity change, % (no concentration beside the values) | Homeobox protein SIX1 (Homo sapiens) + Protein phosphatase EYA2 (Homo sapiens), … | 360,000 tested, 0.56% active | AlphaScreen GST-Six1/His-Eya2 binding, biochemical; active compounds read low; in the data active = activity change below about -65%; inconclusive = mostly about -30% to -63%
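GST-Six1 + His-Eya2 (5X stock: 250/500 nM); Tris pH 8.0, 300 mM NaCl, 0.05% BSA, 0.02% Tween 20; GSH donor/Ni acceptor beads; 1 h 37 °C dark; AlphaScreen readout.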
CtBP-E1A inh: qHTS Assay for Inhibitors of the CtBP/E1A Interaction. activity change, % (test concentration not listed). AID 651724, 2012. 340,000 tested, 0.49% active. AlphaScreen GST-E1A/His-CtBP binding, 1536-well; active compounds read low; in the data active = activity change below about -65%; inconclusive = mostly about -30% to -63%
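Steps: dispense buffer (Tris pH 8.0, NaCl 300 mM, TCEP 1 mM, BSA, Tween 20); add 5X protein mix (GST-E1A, His-CtBP, 125 nM each); pin 23 nL compound; 2 h at 37 °C, dark; add 5X beads (50 ug/mL); 1 h; read.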
G9a block: qHTS Assay for Inhibitors of Histone Lysine Methyltransferase G9a; Histone-lysine N-methyltransferase EHMT2 (Homo sapiens), Q96KQ7; G9a H3K9 monomethylation, AlphaScreen, 2 h; Potency, µM (doses to about 102 µM), actives largely listed as inhibitors; 350,000 tested, 8.8% active; AID 504332, 2011; note: nearly all actives have a fitted effect of over 75% in size
Target sequence (Q96KQ7 913-1193 limits assumed): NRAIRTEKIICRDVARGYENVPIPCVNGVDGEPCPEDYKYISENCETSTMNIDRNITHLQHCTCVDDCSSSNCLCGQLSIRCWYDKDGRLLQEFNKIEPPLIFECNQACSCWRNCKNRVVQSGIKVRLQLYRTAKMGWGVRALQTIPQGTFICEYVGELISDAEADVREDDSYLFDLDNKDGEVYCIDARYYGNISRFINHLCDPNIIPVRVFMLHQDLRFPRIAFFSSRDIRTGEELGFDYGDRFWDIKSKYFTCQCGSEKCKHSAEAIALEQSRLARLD
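Methyltransferase reactions run at room temperature for 2 h (20 nM enzyme, 500 nM biotin-H3K9 peptide, 20 uM SAM) after a 15 min compound preincubation; product detected by AlphaScreen beads and anti-H3K9me1 antibody.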
HP1b binding inh: HTS for Inhibitors of HP1-beta Chromodomain Interactions with Methylated Histone Tails. AlphaScreen HP1-beta / biotin-H3K9me3 peptide binding. 390,000 tested, 0.56% active. Chromobox protein homolog 1 (Homo sapiens), P83916. Potency, µM (highest dose often 114 µM), actives largely listed as inhibitors; note: nearly all actives have a fitted effect of over 70% in size
Target sequence (P83916 whole entry, looked up): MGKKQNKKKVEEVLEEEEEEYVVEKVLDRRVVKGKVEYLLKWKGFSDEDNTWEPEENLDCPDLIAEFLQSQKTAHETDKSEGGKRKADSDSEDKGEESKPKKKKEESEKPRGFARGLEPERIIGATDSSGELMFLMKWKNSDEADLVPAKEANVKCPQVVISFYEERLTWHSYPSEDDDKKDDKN
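AlphaScreen: HP1-beta (50 nM) preformed 30 min with biotin-H3(1-18)K9me3 peptide (50 nM) in PBS pH 7.4, 0.01% Tween-20. Compound added for 30 min at RT, then streptavidin donor/nickel chelate acceptor beads (10 ug/mL) for 30 min.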
Each line names hits and unclear results; the compound was inactive in the other large screens. Rows were chosen to be rich in hits. Some 10% of all compounds tested hit in one or more screens of this group. Unless noted, calls come from the whole dose curve; as a rule, active = well fitted inhibition curve with a large enough effect; inconclusive = small, poorly fitted or top-dose-only effect; inactive = no such curve, though single readings can be large or run the other way.

COc1cccc(CNCCOCCO)c1OC	Six1-Eya2 blk inconclusive (no result: BAZ2B inh)
Cc1nc2ccccc2n1CCc1nc2c3ccccc3nc(=S)n2[nH]1	JMJD2A Tudor inh 63.1µM, G9a block 14.1µM
Cc1cc(N2C(=O)C(O)=C(C(=O)c3ccco3)C2c2ccc(Cl)cc2)no1 (stereo not drawn)	G9a block inconclusive (no result: CtBP-E1A inh)
CCNC(=O)COC(=O)c1cc(-c2ccco2)nc2ccccc12	BAZ2B inh 50µM, JMJD2A Tudor inh 56µM, G9a block 40µM, HP1b binding inh inconclusive (no result: CtBP-E1A inh)
S=c1[nH]c2ccccc2n1Cc1ccccc1	JMJD2A Tudor inh inconclusive, HP1b binding inh inconclusive (no result: G9a block)
COCCOc1ccc(C(F)(F)F)cc1NC(=O)CN1C(=O)NC2(CCc3ccccc32)C1=O (stereo not drawn)	none
NNc1ccc(Cc2ccc(Cl)cc2Cl)nn1	BAZ2B inh 2.8µM, JMJD2A Tudor inh 28µM
COc1ccc2[nH]c3c(=O)n4c(nc3c2c1)SCC4	none
O=[N+]([O-])c1cc(/C=N/N2CCN(c3ccccc3)CC2)ccc1Cl	BAZ2B inh inconclusive
Cc1cc(O)c(C(C)C)cc1N=Cc1ccc([N+](=O)[O-])cc1	JMJD2A Tudor inh 45µM, HP1b binding inh 50µM (no result: BAZ2B inh, G9a block)
O=C(CCN1CCOCC1)NNC(=S)NC(=O)c1ccc(Br)cc1	JMJD2A Tudor inh inconclusive, G9a block 7.94µM
COc1ccc(Nc2cc(C(=O)NCCCN(C)Cc3ccccc3)c3ccccc3n2)c(OC)c1	BAZ2B inh inconclusive, JMJD2A Tudor inh 32µM, G9a block inconclusive, HP1b binding inh inconclusive (no result: Six1-Eya2 blk, CtBP-E1A inh)
CCOc1ccccc1N1CC(C(=O)NNC(=O)c2cc(OC)c(OC)c(OC)c2)CC1=O (stereo not drawn)	none
CC1=C(C(=O)Nc2ccccc2)C(CC(C)C)n2nc(SCc3ccccc3C)nc2N1 (stereo not drawn)	G9a block inconclusive (no result: Six1-Eya2 blk, CtBP-E1A inh)
CCOC(=O)c1cccc(Nc2nc(C(=O)OCC)nc3ccccc23)c1	none (no result: Six1-Eya2 blk, CtBP-E1A inh)
Cc1ccc(CN2CCN(/N=C/c3cccn3C)CC2)c(C)c1	BAZ2B inh 50µM, JMJD2A Tudor inh 40µM, Six1-Eya2 blk inconclusive, G9a block 25µM, HP1b binding inh inconclusive (no result: CtBP-E1A inh)
COc1cccc(NC(=O)CSc2nnc(COc3ccc(Cl)cc3)o2)c1	none (no result: Six1-Eya2 blk, CtBP-E1A inh)
O=C(O)CCSc1nc2ccccc2n1Cc1ccccc1	none (no result: G9a block)
COc1ccccc1CCC(=O)OCC(=O)Nc1c(Br)cc(C)cc1Br	none
Clc1ccc(-c2csc(-c3cccnc3)n2)s1	G9a block 39.8µM (no result: CtBP-E1A inh)
Cc1ccc(NC(=O)C2CCCN2C(=O)c2cccs2)c(C)c1 (stereo not drawn)	G9a block inconclusive
O=C(N/N=C/c1ccc(O)c(O)c1O)/C(=C/c1ccc([N+](=O)[O-])cc1)NC(=O)c1ccccc1	BAZ2B inh inconclusive, JMJD2A Tudor inh 31.6µM, Six1-Eya2 blk -90.0, CtBP-E1A inh -94.5, G9a block 1.58µM, HP1b binding inh 25.1µM
O=C(O/N=C\c1ccc(N2CCCCC2)c([N+](=O)[O-])c1)c1ccc(Cl)cc1Cl	BAZ2B inh inconclusive, JMJD2A Tudor inh inconclusive, Six1-Eya2 blk inconclusive, CtBP-E1A inh inconclusive, G9a block 40µM, HP1b binding inh inconclusive
O=C(Cc1ccc([N+](=O)[O-])cc1)N1CCCCCC1	none (no result: BAZ2B inh)
O=C(NN1CCOCC1)c1cn(-c2ccccc2)nc1-c1cccs1	none
Cc1[nH]c2ccccc2c1CN1CCN(c2ccccn2)CC1	G9a block inconclusive
COc1ccc(N2CCN(CCCNC(=O)Nc3ccccc3Cl)CC2)cc1	BAZ2B inh 35.5µM, JMJD2A Tudor inh inconclusive, G9a block inconclusive, HP1b binding inh inconclusive (no result: Six1-Eya2 blk, CtBP-E1A inh)
O=C(N/N=C/c1cc(Cl)c(O)c(Cl)c1)c1cc2c(ccc3ccccc32)o1	BAZ2B inh 56.2µM, JMJD2A Tudor inh inconclusive, CtBP-E1A inh inconclusive (no result: G9a block)
N=C1S/C(=C\c2ccco2)C(=O)N1c1ccc2c(c1)OCO2	BAZ2B inh 56µM, JMJD2A Tudor inh inconclusive, G9a block 45µM
CC1(C(=O)NS(=O)(=O)c2ccc3c(c2)CCO3)CCN1C(=O)c1ccccc1CCc1ccccc1 (stereo not drawn)	none (no result: BAZ2B inh, JMJD2A Tudor inh, G9a block, HP1b binding inh)
Cc1c(C(=O)Nc2ccccn2)sc2nc3n(c(=O)c12)CCC3	G9a block inconclusive
CCN(CC)P(=O)(Nc1cccc(C(F)(F)F)c1)c1ccc(N(C)C)cc1NC(=O)c1ccco1 (stereo not drawn)	BAZ2B inh inconclusive, JMJD2A Tudor inh inconclusive, Six1-Eya2 blk inconclusive, CtBP-E1A inh inconclusive, G9a block 32µM
COc1cc(/C=C2\CCCc3c2nc2ccccc2c3C(=O)O)cc([N+](=O)[O-])c1O	BAZ2B inh 56µM, JMJD2A Tudor inh inconclusive, Six1-Eya2 blk inconclusive, CtBP-E1A inh inconclusive, G9a block 40µM, HP1b binding inh inconclusive
CC(=O)Nc1cccc(Nc2nc(-c3ccccc3)nc3ccccc23)c1	none
CCc1c(O)nc(SCC(=O)NCc2ccco2)[nH]c1=O	none
CC1(C)CC(=O)C2=C(C1)NC(=S)C(C#N)C21CCCCC1 (stereo not drawn)	BAZ2B inh inconclusive, JMJD2A Tudor inh 7.94µM, G9a block 0.501µM, HP1b binding inh inconclusive
Cc1nonc1C(=O)N/N=C/c1ccc(O)c(O)c1	JMJD2A Tudor inh 7.1µM, G9a block 45µM
CCOC(=O)N1CCN(C(=O)CCCn2c(=S)[nH]c3ccsc3c2=O)CC1	BAZ2B inh inconclusive, JMJD2A Tudor inh 22µM, G9a block 32µM
CC(CCc1ccco1)NC(=O)c1cc2c(-c3ccccc3F)nn(C)c2s1 (stereo not drawn)	Six1-Eya2 blk inconclusive, G9a block 89µM
CC(C)(C)C1CCc2c(sc(NC(=O)Cn3nnc(-c4ccccc4F)n3)c2C#N)C1 (stereo not drawn)	none (no result: Six1-Eya2 blk, CtBP-E1A inh)
O=C(NCC1CCCN(C(=O)NCc2ccccc2)C1)c1ccc2c(c1)OCO2 (stereo not drawn)	none (no result: CtBP-E1A inh)
Cc1cc(Br)ccc1OCCN1CCCC1	BAZ2B inh inconclusive, JMJD2A Tudor inh 25µM, HP1b binding inh inconclusive (no result: CtBP-E1A inh, G9a block)
CCOc1cc(CNc2cccc3ccccc23)cc(Br)c1OCC(=O)NC(C)(C)C	none
Cn1ccc(-c2cc(C(=O)O)c3ccccc3n2)n1	BAZ2B inh inconclusive, G9a block 50µM
CCN(CC)CCN1C(=O)C(=O)/C(=C(/O)c2c(C)[nH]c(C(=O)OC)c2C)C1c1ccccc1OC (stereo not drawn)	JMJD2A Tudor inh inconclusive, G9a block inconclusive
CCOc1cc(CNc2ccc(N3CCCCC3)cc2)cc(Br)c1OCC(=O)NC(C)(C)C	BAZ2B inh 11.2µM, JMJD2A Tudor inh 10µM, Six1-Eya2 blk inconclusive, CtBP-E1A inh inconclusive, G9a block 10µM, HP1b binding inh inconclusive
COc1cccc(N2CCN(S(=O)(=O)c3ccc(-c4cc(C(F)(F)F)on4)s3)CC2)c1	none (no result: Six1-Eya2 blk, CtBP-E1A inh)
CC(C)(C)c1ccc(C(=O)NCCc2csc3nc(-c4ccccc4F)nn23)cc1	none (no result: Six1-Eya2 blk, CtBP-E1A inh)
Cc1cccc(Cn2c(O)c(N=NC(=S)Nc3ccccc3F)c3ccccc32)c1	BAZ2B inh 8.91µM, JMJD2A Tudor inh 10µM, G9a block 8.91µM (no result: CtBP-E1A inh)
